Most compounds without a hit are left out; they make up all but 4.8% or so of the library.
SMARCA2 act – activators of SMARCA2 function; MG213 cells, MMTV-luciferase reporter, dexamethasone, overnight; activation, % at 9.1 µM; 370,000 tested, 1% active; in the data active = activation above about 7.8%
DAX1 inh-1 – inhibitors of DAX1 repression of SF-1 activated StAR promoter; HEK293T StAR-luciferase reporter, SF-1/DAX-1 repression relief; inhibition, % at 6.8 µM; 370,000 tested, 1.1% active; AID 652010;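 active = inhibition above the mean over all tested compounds plus 3 SD, cut at about 3.6% in these data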;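 note: higher inhibition means more luminescence from relief of DAX-1 repression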
ssDAF-12 act – S. stercoralis DAF-12 activation, primary screen | 370,000 tested, 1% active | activation, % at 6.8 µM | HEK293 ssDAF-12/GRIP1 lit1-tk-luc reporter, luminescence; % of 3 µM dafachronic acid response | AID 652126;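 active = activation above the mean over all tested compounds plus 3 SD, cut at about 0.9% in these data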
hgDAF-12 ag – agonists of H. glycines DAF-12 nuclear receptor; 370,000 tested, 1.8% active; HEK293 GAL4-hgDAF12 UAS-luciferase reporter, agonist luminescence; normalized to butyrate control; activation, % at 6.8 µM;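 active = activation above a cutoff set at the mean of all screened compounds plus 3 SD, cut at about 10% in these data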
DAX1 inh-2 – inhibitors of human orphan nuclear receptor DAX1 (NR0B1) | P51843 | HEK293 Gal4-DAX1 luciferase reporter, luminescence | inhibition, % at 6.75 µM | 340,000 tested, 0.99% active;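 active = inhibition above the mean over all tested compounds plus 3 SD, cut at about 4.2% in these data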;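 note: inhibition shows as a rise in luminescence from relieved DAX1 repression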
hcDAF12 agonist – activates DAF-12 receptor from parasite H. contortus. HEK293 hcDAF-12 lit1-tk-luc reporter, luminescence; 0% DMSO, 100% Δ7-dafachronic acid. activation, % at 6.8 µM. 370,000 tested, 1.4% active;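 active = activation above the mean of all tested compounds plus 3 SD, cut at about 5.5% in these data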
DAX1 conf – confirmation of human DAX1 (NR0B1) inhibitors; HEK293T StAR-promoter luciferase reporter, SF-1/DAX-1 repression; shares compounds with DAX1 inh-1; inhibition, % at 6.8 µM; 2,400 tested, 87% active; AID 652134;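 active = inhibition above the average of every tested compound plus 3 SD, cut at about 3.8% in these data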;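 note: active compounds raise luminescence by relieving repression of the StAR reporter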
Target sequence (P51843 whole entry, looked up): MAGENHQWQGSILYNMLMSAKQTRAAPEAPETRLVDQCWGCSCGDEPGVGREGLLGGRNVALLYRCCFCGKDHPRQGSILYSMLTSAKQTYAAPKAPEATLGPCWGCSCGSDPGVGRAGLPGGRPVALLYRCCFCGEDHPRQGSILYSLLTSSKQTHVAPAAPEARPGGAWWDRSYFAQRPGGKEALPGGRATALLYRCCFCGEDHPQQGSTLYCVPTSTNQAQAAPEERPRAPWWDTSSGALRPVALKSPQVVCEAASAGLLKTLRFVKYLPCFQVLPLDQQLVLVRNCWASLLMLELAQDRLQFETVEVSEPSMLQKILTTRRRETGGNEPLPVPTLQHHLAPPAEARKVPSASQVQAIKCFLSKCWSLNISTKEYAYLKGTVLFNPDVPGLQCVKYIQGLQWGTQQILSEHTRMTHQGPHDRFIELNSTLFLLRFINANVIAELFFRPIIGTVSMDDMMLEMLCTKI
SF1 mutant ctr – nonselective inhibitor or artifact in SF-1 mutant DAX1 counter-screen; HEK293 StAR-luciferase, SF-1 AF2 mutant, luminescence; inhibition, % at 6.8 µM; shares compounds with DAX1 inh-1; 2,400 tested, 78% active;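 active = inhibition above the mean of all tested compounds plus 3 SD, cut at about 3% in these data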
Large screens that a line does not name were inactive (follow-up assays come after a bar, where shown).

CCOC(=O)CC1C(=O)NCCN1C(=O)c1ccc(Cl)cc1 (configuration not stated)	none
Cc1ccc(S(=O)(=O)Nc2cccc(-c3ccc(N4CCCCCC4)nn3)c2)cc1	DAX1 inh-1 4.9 | DAX1 conf 7.5 | SF1 mutant ctr 4.2
Nc1cc2[nH]c(=O)c3ccccc3c2cc1[N+](=O)[O-]	DAX1 inh-1 5.4 | DAX1 conf inactive | SF1 mutant ctr inactive
Cc1cc(C)c2[nH]c(=S)cc(C)c2c1	none
Cc1cc(=O)oc2cc(OCCCC[n+]3ccccc3)ccc12	none
O=C(Nc1ccc2c(c1)OCCO2)c1ccccc1F	DAX1 inh-1 4.8, hgDAF-12 ag 11.1, hcDAF12 agonist 5.7 | DAX1 conf 13.9 | SF1 mutant ctr 6.2
CCN(CC)c1ccc2cc(-c3nc4ccccc4[nH]3)c(=O)oc2c1	none (no result: SMARCA2 act, DAX1 inh-1, ssDAF-12 act, hgDAF-12 ag, hcDAF12 agonist)
COc1cc(NC(=O)C2C3C=CC(C3)C2C(=O)O)ccc1NC(=O)c1ccccc1 (configuration not stated)	none
COc1ccc(C)cc1Nc1nc(N)c2ccccc2n1	none
Cc1nc(C(C)N(C)Cc2c(C(=O)N3CCCCC3)nc3c(C)cccn23)c(C)s1 (configuration not stated)	none
CCC(NC(=O)c1cc(COc2ccc(OC)cc2Cl)on1)c1ccncc1 (configuration not stated)	none
CC(C)CNC(=O)c1oc2ccccc2c1COc1ccccc1	none
O=C(N/N=C\c1ccoc1)c1ccco1	DAX1 inh-1 6.6 | DAX1 conf inactive | SF1 mutant ctr inactive
COc1ccc(C(CNC(=O)c2cccc(S(=O)(=O)N3CCCC3)c2)N2CCCC2)cc1 (configuration not stated)	DAX1 inh-1 5.6 | DAX1 conf inactive | SF1 mutant ctr inactive
CSc1nc2n(n1)C(c1cccc(F)c1)C(C(=O)Nc1ccc(C)cc1C)=C(C)N2 (configuration not stated)	none
CCOC(=O)c1[nH]c2ccccc2c1NC(=O)CN(C)C	none
COCCn1c(C)cc(C(=O)CN2C(=O)NC3(CCCCCC3)C2=O)c1C	DAX1 inh-1 6.8 | DAX1 conf 4.5 | SF1 mutant ctr inactive
CCOC(=O)c1cnc(-n2nc(C)cc2C)nc1N(CC)CC	none
CNc1cc(-c2ccc(CC#N)cc2)ncn1	DAX1 inh-1 4.5 (no result: DAX1 inh-2) | DAX1 conf 6.8 | SF1 mutant ctr 5.5
CSc1ccccc1OCc1cc(C(=O)N(C)Cc2ccc3nsnc3c2)no1	DAX1 inh-1 5.3, hgDAF-12 ag 11.4 | DAX1 conf 6.5 | SF1 mutant ctr 3.1
COc1ccc(C)cc1S(=O)(=O)N(CC(=O)Nc1cccc([N+](=O)[O-])c1)c1ccc(C)c(C)c1	none
COc1ccccc1NC(=O)Nc1ccc2c(c1)nc(C)n2C	DAX1 inh-1 6.0, hgDAF-12 ag 13 | DAX1 conf 17 | SF1 mutant ctr 9.7
Cc1nnc(NC(=O)c2nc(S(=O)(=O)Cc3ccccc3)ncc2Cl)s1	DAX1 inh-1 5.6 | DAX1 conf inactive | SF1 mutant ctr inactive
c1ccc(-c2nnc(-c3ccccc3)c(-c3c[nH]c4ccccc34)n2)cc1	none
Oc1ccc(C=NN=Cc2ccco2)c(O)c1	DAX1 inh-1 4.6, DAX1 inh-2 5.5 | DAX1 conf 7.2 | SF1 mutant ctr 4.8
O=C(Nc1ccc(Cl)cn1)c1ccc2nccnc2c1	DAX1 inh-1 6.4, ssDAF-12 act 1.6 | DAX1 conf 4.5 | SF1 mutant ctr inactive
CCN(CC)c1ccc(C2NC(=O)c3ccccc3N2)cc1 (configuration not stated)	DAX1 inh-1 7.4, ssDAF-12 act 1.1, hcDAF12 agonist 7.9 | DAX1 conf inactive | SF1 mutant ctr inactive
C=CC[C@@H](CC(=O)OC(C)(C)C)C(=O)OC[C@H]1CCCN1C(=O)[C@@H](CC=C)CC(=O)N(CCO)Cc1ccccc1	none
CCCOc1ccc(C(=O)Nc2ccc3c(c2)OCO3)cc1	DAX1 inh-1 10.5 | DAX1 conf 9.6 | SF1 mutant ctr 4.9
CC(=O)Nc1ccccc1NC(=O)C/C(C)=N/NC(=O)c1ccccn1	DAX1 inh-1 4.6, hcDAF12 agonist 7.5 | DAX1 conf inactive | SF1 mutant ctr 3.4
CN(C(=O)c1ccc2nc(N)sc2c1)c1ccccc1	none
COc1ccc(/C=C/c2cc(C(=O)O)c3ccccc3n2)cc1	DAX1 inh-1 4.5, ssDAF-12 act 1.0, hgDAF-12 ag 12.8, hcDAF12 agonist 6.0 | DAX1 conf 9.8 | SF1 mutant ctr 3.2
CCCN1CCN(c2ncnc3c2nnn3Cc2ccccc2)CC1	none
CC1CCc2c(C(=O)Nc3nccs3)csc2C1 (configuration not stated)	none
Cc1cc(C)c(C#N)c(SCc2ccccc2[N+](=O)[O-])n1	none
COc1ccccc1N1CCN(CC(=O)N(CC(C)C)c2c(N)n(CC(C)C)c(=O)[nH]c2=O)CC1	none
O=C(OCCn1c(=S)sc2ccccc21)c1ccccc1	DAX1 inh-1 6.7 | DAX1 conf 9.1 | SF1 mutant ctr 7.1
COc1ccc(Nc2nc3ccccc3s2)cc1	DAX1 inh-1 5.5, hgDAF-12 ag 26.8, DAX1 inh-2 4.3 | DAX1 conf 12.2 | SF1 mutant ctr 7.3
CCN(CC)CCCn1c2c(c(SCC(=O)Nc3cccc(C)c3C)nc1=O)CCC2	DAX1 inh-1 7.2 | DAX1 conf 7.7 | SF1 mutant ctr 6.3
O=C(COc1ccc(Cl)cc1Cl)NC(=O)NC1CCCC1	DAX1 inh-1 5.0, hgDAF-12 ag 12 | DAX1 conf 4.1 | SF1 mutant ctr inactive
CCOC(=O)/C=C/c1cnn(-c2ccccc2)c1	none
O=C1CCCc2nc(N3CCN(C(=O)c4ccco4)CC3)ncc21	DAX1 inh-1 5.7 | DAX1 conf 5.9 | SF1 mutant ctr 3.4
COCCNC(=S)NC(=O)c1ccc(C(C)(C)C)cc1	none
CCOc1ncccc1C(=O)NCC(c1ccccc1)N(C)C (configuration not stated)	DAX1 inh-1 5.1 | DAX1 conf 8.1 | SF1 mutant ctr 4.0
CCc1ccc(C(=O)NNC(=O)Cn2c(=O)cnc3ccccc32)cc1	DAX1 inh-1 5.4 | DAX1 conf inactive | SF1 mutant ctr inactive
COCCn1c(SCC(=O)NC2CCCC2)nc2ccccc2c1=O	none
Brc1ccccc1-c1nc2c3ccccc3ncn2n1	DAX1 inh-1 4.6, hgDAF-12 ag 10.9, hcDAF12 agonist 6.0 | DAX1 conf 9.0 | SF1 mutant ctr 6.4
COC(=O)c1ccc(NCN2C(=O)C3C4CCC(C4)C3C2=O)cc1 (configuration not stated)	none
NS(=O)(=O)c1ccc(N=NN2CCCCC2)cc1	none
Cc1ccc(NC(=O)C(=O)NCCCN2CCCC2=O)cc1	DAX1 inh-1 6.5, hgDAF-12 ag 12 | DAX1 conf 9.7 | SF1 mutant ctr 6.5
